High-throughput results as filed in PubChem BioAssay.
Rows were chosen to be rich in hits. Some 21% of all compounds tested hit in one or more screens of this group.
Pf growth 96h: P. falciparum growth inhibition at 96 hours; P. falciparum luciferase reporter growth, 96 h; Potency, µM (titrated, usually from 28.7 µM), hits mostly inhibitors; 6.9% of 320,000 active; active = well fitted inhibition curve with a large enough effect; inconclusive = small, poorly fitted or top-dose-only effect, or another doubt; inactive = no such curve, though single readings can be large or run the other way
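Delayed-death screen, second-generation endpoint: infected erythrocytes, 2% hematocrit, 0.05% parasitemia final; 96 hours at 37 C, 5% CO2; luciferase detection reagent; luminescence decrease equals reduced growth.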
Pf growth 48h: inhibits P. falciparum growth in the first generation, 48 h; P. falciparum luciferase growth in erythrocytes, 48 h; Potency, µM (highest dose often 28.7 µM), most hits filed as inhibitors; 5.9% of 310,000 active; active = well fitted inhibition curve with a large enough effect; inconclusive = small, poorly fitted or top-dose-only effect, or another doubt; inactive = no such curve, though single readings can be large or run the other way
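Cell-based growth assay: transgenic P. falciparum expressing firefly luciferase, cultured in red cells within RPMI 1640 containing 0.5% w/v Albumax, 24 mM bicarbonate and gentamycin. A drop in luciferase activity indicates inhibition.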
Shiga inhibitor: inhibitors of Shiga toxin in Vero cells; Vero cells, Shiga toxin protein synthesis inhibition reporter; inhibition, % at 38.7 µM; 9.2% of 290,000 active; in the data active = inhibition mostly above about 28%, no sharp cut-off; inactive = mostly below about 43%
SARS PLP yeast: SARS-CoV PLP inhibition in yeast. 0.19% of 330,000 active. Potency, µM (top dose mostly 32.9 µM), hits mostly activators. S. cerevisiae expressing SARS-CoV PLpro, growth rescue; also: nearly all actives have a fitted effect of over 55% in size
NS1 inh: blocks influenza NS1 protein function; 0.4% of 270,000 active; AID 2326; Potency, µM (top dose mostly 46.1 µM); also: actives are rising curves; nearly all actives have a fitted effect of over 50% in size
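In this qHTS, NS1 from influenza A is expressed in budding yeast, where it slows growth. Cells are switched from glucose to 2% galactose medium (pH 6.0, -URA), treated with compound, and growth recovery is read at OD600.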
CHX counter: affects cycloheximide protein synthesis inhibition readout, counter-screen. cell reporter, cycloheximide protein synthesis inhibition counterscreen. max response, %. 12% of 300,000 active; in the data active = max response mostly above about 13%, no sharp cut-off; inactive = mostly below about 14%; also: read at 38.3 µM for the half of the compounds with a filed dose
A number is an active result. Unless noted, calls follow the shape of the full dose curve.

Screening CC1CCC(NC(=O)CCC(=O)N2CC(C)Oc3ccccc32)CC1 (stereo unspecified) returned Pf growth 96h inconclusive, Pf growth 48h inactive, Shiga inhibitor inactive, SARS PLP yeast inactive, NS1 inh inactive and CHX counter 14.9.
Screening Nc1[nH]n(-c2ccccc2)c(=O)c1N=Nc1ccccc1 returned Pf growth 96h inactive, Pf growth 48h inactive, Shiga inhibitor 61, SARS PLP yeast inactive, NS1 inh inactive and CHX counter 61.
For CCOC(=O)Cc1csc(N/N=C\c2cccc(Br)c2)n1 the results were Pf growth 96h inactive, Pf growth 48h inactive, Shiga inhibitor 52, SARS PLP yeast inactive, NS1 inh inactive and CHX counter 11.
`COc1ccc(COC(=O)c2ccc(C)c(S(=O)(=O)N3CCOCC3)c2)cc1F` gave Pf growth 96h 10µM, Pf growth 48h inconclusive and SARS PLP yeast inactive.
Screening CCOC(=O)c1sc2c(c1C)c(=O)n(Cc1ccccc1)c(=O)n2CCN(C)C returned Pf growth 96h 2.08µM, Pf growth 48h inconclusive, Shiga inhibitor inactive, SARS PLP yeast inactive, NS1 inh inactive and CHX counter inactive.
CC1CCN(C(=O)CCS(=O)(=O)c2cc3c(cc2Cl)NC(=O)CO3)CC1 was read as Pf growth 96h inactive, Pf growth 48h inactive, Shiga inhibitor inactive, SARS PLP yeast inactive, NS1 inh inactive and CHX counter inactive.
For COc1ccccc1NC(=S)NNC(=O)c1cc(C)nn1C the results were Pf growth 96h inconclusive, Shiga inhibitor inactive, SARS PLP yeast inactive, NS1 inh inactive and CHX counter inactive.
Screening CCOC(=O)Nc1ccc(C(N)=O)cc1 returned Pf growth 96h inactive, Pf growth 48h inactive, Shiga inhibitor inactive, SARS PLP yeast inactive, NS1 inh inactive and CHX counter inactive.
`COc1ccc(C(CNc2ccc(S(=O)(=O)N3CCCC3)cc2[N+](=O)[O-])N2CCCC2)cc1` (stereo unspecified) gave Pf growth 96h 10µM, Pf growth 48h inconclusive, Shiga inhibitor inactive, SARS PLP yeast inactive, NS1 inh inactive and CHX counter inactive.
For Cc1cc(C)c(N=Cc2c(O)[nH]c(=O)[nH]c2=O)c(C)c1 the results were Pf growth 96h 3.3µM, Pf growth 48h inactive, Shiga inhibitor inactive, SARS PLP yeast inactive, NS1 inh inactive and CHX counter inactive.
For CC(C)C1=NN(C(=O)c2ccccc2)C(O)(C(C)(C)C)C1 (stereo unspecified) the results were Pf growth 96h inactive, Pf growth 48h inactive, Shiga inhibitor inactive, SARS PLP yeast inactive, NS1 inh inactive and CHX counter 29.0.
Cc1noc(C)c1COc1ccc(C(=O)Nc2nnc(CC(C)C)s2)cc1 was read as Pf growth 96h inconclusive, Pf growth 48h inconclusive and SARS PLP yeast inactive.
For COc1ccc(N2CCN(C(=O)C(Cc3ccccc3)n3cccc3)CC2)cc1 (stereo unspecified) the results were Pf growth 96h inactive, Shiga inhibitor inactive, SARS PLP yeast inactive, NS1 inh inactive and CHX counter inactive.
Screening COc1ccc(-c2noc(-c3cccs3)n2)cc1OC returned Pf growth 96h inactive, Pf growth 48h inactive, Shiga inhibitor 69, SARS PLP yeast inactive, NS1 inh inactive and CHX counter 52.
O=C(OC1CCCCC1)c1cc2ccccc2oc1=O was read as Pf growth 96h inactive, Pf growth 48h inactive, Shiga inhibitor 79, SARS PLP yeast inactive, NS1 inh inactive and CHX counter 43.
COC(OC)c1ccc(C#N)c(SCc2ccc(C)cc2)n1 was read as Pf growth 96h inconclusive, Pf growth 48h inactive, Shiga inhibitor inactive, SARS PLP yeast inactive, NS1 inh inactive and CHX counter inactive.
`CCOc1cc(CNCCSc2nnnn2C)cc(Br)c1OCc1ccccc1F` gave Pf growth 96h 8.28µM, Pf growth 48h inconclusive, Shiga inhibitor inactive, SARS PLP yeast inactive, NS1 inh inactive and CHX counter inactive.
`Cc1ccc(NC(=O)N2CCN(C)CC2)cc1NC(=O)N1CCN(C)CC1` gave Pf growth 96h inactive, Pf growth 48h inactive, Shiga inhibitor inactive, SARS PLP yeast inactive, NS1 inh inactive and CHX counter 12.
CC(Sc1n[nH]c(-c2ccccc2)n1)C(=O)c1c(N)n(C)c(=O)n(C)c1=O (stereo unspecified) was read as Pf growth 96h inactive, Pf growth 48h inactive and SARS PLP yeast inactive.
`Cc1ccc(C)c(-n2cc(CNC(C)Cn3cncn3)c(-c3ccccc3)n2)c1` (stereo unspecified) gave Pf growth 96h inconclusive, Pf growth 48h 13.1µM, Shiga inhibitor inactive, SARS PLP yeast inactive, NS1 inh inactive and CHX counter inactive.
`COc1ccc(Cn2nc(C)n(N(C)c3ncc(C(F)(F)F)cc3Cl)c2=O)cc1` gave Pf growth 48h inconclusive, Shiga inhibitor inactive, SARS PLP yeast inactive, NS1 inh inactive and CHX counter inactive.
`CCc1cccc(Nc2cc(C)nc3nc(C)nn23)c1` gave Pf growth 96h 8.3µM, Pf growth 48h 5.2µM, Shiga inhibitor inactive, SARS PLP yeast inactive, NS1 inh inactive and CHX counter inactive.
Cc1nc(N2CCN(Cc3ccccc3)CC2)nc2c1C(=O)CC(C)C2 (stereo unspecified) was read as Pf growth 48h inactive, Shiga inhibitor inactive, SARS PLP yeast inactive, NS1 inh inactive and CHX counter inactive.
For CCCn1nnc(NC(=O)c2ccc(F)cc2)n1 the results were Pf growth 96h inactive, Pf growth 48h inactive, Shiga inhibitor 57, SARS PLP yeast inactive, NS1 inh inactive and CHX counter 48.
`NC(=O)C1CCN(C2=C(NS(=O)(=O)c3ccccc3)C(=O)c3ccccc3C2=O)CC1` gave Pf growth 96h inconclusive, Pf growth 48h inconclusive, Shiga inhibitor inactive, SARS PLP yeast inactive, NS1 inh inactive and CHX counter inactive.
`CCc1noc(C)c1C(=O)Nc1nc(-c2cc(OC)ccc2OC)cs1` gave Pf growth 96h inconclusive, Pf growth 48h inconclusive and SARS PLP yeast inactive.
Screening CC(C)CC(=O)NC(c1ccccc1)c1c(O)ccc2ccccc12 (stereo unspecified) returned Pf growth 96h inconclusive, Pf growth 48h inconclusive, Shiga inhibitor inactive, SARS PLP yeast inactive, NS1 inh inactive and CHX counter inactive.
`O=C(Nc1cccc(Cl)c1)Nc1csc([N+](=O)[O-])c1` gave Pf growth 96h 2.62µM, Pf growth 48h 3.7µM, Shiga inhibitor 46.2, SARS PLP yeast inactive, NS1 inh inactive and CHX counter 15.5.
